Out of some 52,000 compounds screened, about 4,300 (8.3%) were called active. The full list was thinned out, with actives kept by preference. A number with no mark means an inactive call. Rule as the data show it: active = survival mostly below about 52% (no sharp cut-off); inactive = mostly above about 56%.
Test system: DeltatarO mutant
Test: S. aureus survival, RN4220 and DeltatarO strains – OD600, teichoic acid synthesis inhibitors, primary screen (AID 463173)
Conditions: S. aureus RN4220 wild type/DeltatarO growth, OD600, 18 h, stronger effect = lower value, screened at 18.75 µg/mL (by protocol)

Q: O=C(c1cnc(N2CCOCC2)c2ccccc12)N1CCN(c2ccccc2F)CC1 was tested. Which survival did it give?
A: 71%

Q: CCOc1ccc(-c2nnc(SCC(=O)c3ccccc3)n2-c2ccccc2)cc1 was tested. Which survival did it give?
A: 136%

Q: For COc1ccc(Cc2nc3c4cnn(-c5ccccc5F)c4ncn3n2)cc1, which survival is on record?
A: 81%

Q: Which survival does the source give for COc1cccc(/C=C/c2nc(C#N)c(NCCc3ccc(OC)c(OC)c3)o2)c1 here?
A: 41% (active)

Q: With CCOc1ccc(NS(=O)(=O)c2ccc3[nH]cc(C(=O)NCCOC)c(=O)c3c2)cc1 as the compound, how does the survival read?
A: 72%

Q: With CCOc1ccc(NC(=O)c2oc3ccccc3c2NC(=O)C(C)(C)C)cc1 as the compound, how does the survival read?
A: 38% (active)

Q: Cc1ccc(Cl)cc1NC(=O)C(C)n1nc(-c2ccccc2)ccc1=O (stereo not drawn) was tested. Which survival did it give?
A: 20% (active)

Q: With Cc1ccc(C(=O)Nc2cccc3cccnc23)cc1Cl as the compound, how does the survival read?
A: 72%

Q: How did the survival turn out when CCOC(=O)c1ccc(NC(=O)CSc2nccn2Cc2ccc(OC)cc2)cc1 was run?
A: 79%

Q: Which survival does the source give for Cc1nn(C(C)(C)C)c(OC(=O)c2c(F)cccc2F)c1Sc1ccccc1 here?
A: 127%

Q: Which survival does the source give for COc1cccc(C(=O)N(Cc2ccc(N(C)C)cc2)Cc2ccco2)c1 here?
A: 69%

Q: COc1ccc(-n2nc(C)c3c(C(F)(F)F)cc(-c4cccnc4)nc32)cc1 was tested. Which survival did it give?
A: 56%

Q: With COC(=O)c1ccc(NC(=O)CSc2nc3ccc(OC)cc3[nH]2)cc1 as the compound, how does the survival read?
A: 184%

Q: Which survival does the source give for O=C(CC1N=C2c3ccccc3N=C(SCc3ccc(F)cc3)N2C1=O)NCCc1ccccc1 (stereo not drawn) here?
A: 85%

Q: With CCCCCSc1nnc(-c2ccc(Br)cc2)o1 as the compound, how does the survival read?
A: -1% (active)

Q: Which survival does the source give for O=C(NCc1ccc(F)cc1)C(=O)Nc1ccc2nc3n(c(=O)c2c1)CCCCC3 here?
A: 94%

Q: O=c1c2c(nc3n1CCCS3)-c1ccccc1CC21CCCC1 was tested. Which survival did it give?
A: 73%

Q: Which survival does the source give for CCC(=O)Nc1ccccc1-c1nc2ccccc2n(CC(=O)c2ccc(Cl)cc2)c1=O here?
A: 35% (active)

Q: With Cc1ccc(OCCCn2c(C3CC(=O)N(c4cccc(Cl)c4)C3)nc3ccccc32)c(C)c1 (stereo not drawn) as the compound, how does the survival read?
A: 76%

Q: COc1cc(C2C(C(=O)Nc3ccccc3C)=C(C)Nc3nc(SCc4cc(C)ccc4C)nn32)ccc1O (stereo not drawn) was tested. Which survival did it give?
A: 105%

Q: Which survival does the source give for Cc1ccc(NC(=O)Cn2nc(C)c3nn(-c4ccc(Cl)cc4)c(C)c3c2=O)cc1C here?
A: 75%

Q: For O=C(O)CCn1c(=O)c2cccn2c2cccnc21, which survival is on record?
A: 98%

Q: For N#CC(C#N)=Cc1cn(CCOc2ccc3c(c2)OCO3)c2ccccc12, which survival is on record?
A: 98%

Q: Which survival does the source give for Cc1ccc2c(CC(=O)Nc3ccc(S(=O)(=O)N4CCCCC4C)cc3)coc2c1C (stereo not drawn) here?
A: 53%

Q: With CCCCS(=O)(=O)CC(O)CSc1nc(-c2ccc(C)cc2)cc(-c2ccccc2)c1C#N (stereo not drawn) as the compound, how does the survival read?
A: 68%

Q: With CC(CCO)Nc1nc2c(c(=O)n(C)c(=O)n2C)n1Cc1ccc(Br)cc1 (stereo not drawn) as the compound, how does the survival read?
A: 140%

Q: For Cc1cccc(C)c1NC(=O)Cn1nc(C)c2sc3ccccc3c2c1=O, which survival is on record?
A: 99%

Q: Which survival does the source give for Cc1ccc(C)c(Nc2nc3nonc3nc2Nc2cccc(C)c2C)c1 here?
A: 2% (active)

Reference: PubChem BioAssay AID463173 (ICCB-Longwood Screening Facility, Harvard Medical School, 2010)
